The campaign covered roughly 48,000 compounds. About 13,000 (27%) showed an effect of 50% or more. The list shows a part of the results.

The assay relates to Wolbachia pipientis. The experiment in a line: Anti-Wolbachia Cell-Based Screen. Format: functional. On the set-up: scale not given: in the data most compounds retested in dose-response had high values. To be noted: 5 µM.
For the molecule `Cc1nc(C)c(C(=O)N2CCc3cc(F)ccc3C2C)o1` (stereo unspecified), the “Percent Effect” value is reported as -9.87%. `Cc1cnc(C(=O)N[C@H]2CN(CCS(C)(=O)=O)C[C@@H]2C2CC2)cn1`: the “Percent Effect” value is given as 4.986%.

Take `O=C(CC1CCCC1)NCCNCc1cccc2c1OCCO2`: the “Percent Effect” value is -15.98%. Regarding `Cc1ccc(CNC(=O)C2c3c(ncn3C(C)C)CCN2S(C)(=O)=O)o1` (stereo unspecified), the “Percent Effect” value is -24.24%.

For the molecule `CNC(=O)C1CN(Cc2ccc(C#N)cc2F)c2ccccc2O1` (stereo unspecified), the “Percent Effect” value is -15.36%. Next, `Cc1ccc(CN2CCC(CNC(=O)Cn3cncn3)CC2)cc1`: -4.206%; `Cc1cccn2c(=O)cc(CN3CCCC3Cn3cncn3)nc12` (stereo unspecified): 14.6%; `CCc1nc(CSc2nnc(N)n2C2CC2)no1`: 6.66%. In the case of `Cc1ccnn1CC(=O)N1CCN(C2CCc3ccccc3C2)CC1` (stereo unspecified) it was -4.494%; in that of `Cc1ccc(-c2ncc(C(=O)NCCS(N)(=O)=O)s2)c(C)c1`, -6.964%; in that of `Cc1ccc(S(=O)(=O)N2CCN(Cc3ccncc3)CC2)c(Cl)c1`, 109.7%. Next, `CCOc1ccc(SCCS(=O)(=O)CC)cc1`: 102.3%; `Cn1ccnc1-c1ccc(NC[C@H]2CCc3ccccc3O2)nn1`: 2.045%; `N#Cc1cccc(C(=O)N2C[C@H]3CC[C@@H]2CN(C(=O)C2CCC2)C3)c1`: -9.215%. Turning to `COC(=O)N1CC2=CC(C)(C)COc3ccc(OC)c(c32)C1`, the “Percent Effect” value worked out at 125.4%. Next, `CCN1CCC(NC(=O)CN2CCCC2Cn2cccn2)CC1` (stereo unspecified): 18.69%. Next, `COCCCN1C(=O)CC[C@H]2CN(Cc3ccc4occc4c3)CC[C@H]21`: -8.694%; `Cc1nccn1-c1ccc(CNS(=O)(=O)N2CCCCC2C)cn1` (stereo unspecified): 6.496%; `COc1ccc(-c2nccc(C3CCCN3C)n2)cc1` (stereo unspecified): 122.9%. With `CCSCCC(=O)NCc1cc2n(n1)CCN(C(=O)N(C)C)C2`, the “Percent Effect” value worked out at -0.2016%. Consider `COCCc1noc(C2CCN(C(=O)Nc3cccs3)CC2)n1`, for which the “Percent Effect” value was -7.09%. Next, `CCC(=O)N(CCN(C)C)Cc1ccc(F)c(F)c1`: 182.8%; `O=C(C1=CCCC1)N1C[C@@H]2COC[C@]2(COc2ncccc2F)C1.O=C(O)C(F)(F)F`: 91.91%. With `NC(=O)CCCNC(=O)COc1ccccc1C(F)(F)F`, the “Percent Effect” value is reported as 8.512%. Next, `COc1ccc(CNC2CCc3ncnn3C2)cc1OCCCC#N` (stereo unspecified): 100.9%; `Cc1ncnc2c1CCN(Cc1ccc3c(c1)OCO3)CC2.O=C(O)C(F)(F)F`: -11%; `CCOc1ncccc1C(=O)N1CCCC(c2nncn2C)C1` (stereo unspecified): 139.9%.

As for `Cn1nc(C(=O)N2CCCCCC2)cc1NC(=O)c1ccccc1`, the “Percent Effect” value is 99.88%.

For `O=C(O)Cc1cccc(-n2ccnc2-c2ccc(F)c(Cl)c2)c1`, the “Percent Effect” value is given as -0.5745%. For `COc1ncccc1NC(=O)N(Cc1ccc(C(N)=O)cc1)C1CC1`, the “Percent Effect” value is given as 99.11%. In the case of `COc1ccc(OC)c([C@@H]2N[C@H](c3nccs3)Cc3ccsc32)c1` it was 139.9%. For the molecule `CC(C)n1ccnc1CN1CCCN(C(=O)COC2CCCC2)CC1`, the “Percent Effect” value worked out at -4.301%. Take `NC(=O)CCC1CCCN(Cc2cnc(N3CCCCC3)nc2)C1` (stereo unspecified): the “Percent Effect” value was found to be 104.2%. Next, `O=C(c1ccc(-n2cncn2)cc1)N1CCN(c2cnccn2)CC1`: -5.785%. On to `Cc1nc([C@@H]2C[C@@H]3CCN(Cc4cnn(C)c4)C[C@H]3O2)sc1C`, for which the “Percent Effect” value is -0.8686%. In the case of `CC(C)[C@@H]1CN(S(=O)(=O)c2cccc(C(=O)O)c2)C[C@H]1N(C)C` it was 0.7097%; in that of `CS(=O)(=O)N1CCC(CNc2cc(Cl)ccc2C#N)CC1`, 125.4%; in that of `NC(=O)C1CN(C(=O)c2ccc(F)cc2)CCN1CCc1ccccc1` (stereo unspecified), 127.4%.

As to `O=C(CNc1nc(C(F)(F)F)cs1)N1CCc2sccc2C1`, the “Percent Effect” value was 8.259%.

Turning to `CCOc1ccc(CNCc2ccc(C(=O)NC)cc2)cc1OCC`, the “Percent Effect” value is given as -3.882%. Next, `CN(Cc1cc(C2CC2)[nH]n1)Cc1cc2ccc(F)cc2[nH]c1=O`: -8.263%.

With `O=S1(=O)CCC(CNS(=O)(=O)N2CCc3ccccc3C2)C1` (stereo unspecified), the “Percent Effect” value is given as 5.684%. In the case of `CCn1nc2nc(SCC(=O)O)cc(C(F)F)c2c1C` it was 86.56%; in that of `Cc1ccc(CN2CCC[C@]3(C(=O)O)CN(c4ncccn4)C[C@@H]3C2)o1.O=C(O)C(F)(F)F`, -9.127%; in that of `CCN(CC)CCCC(C)NC(=O)c1cccnc1-n1cccn1` (stereo unspecified), -4.775%. In the case of `Cc1ccc(-c2nc(CN3CCOC(Cn4cncn4)C3)cs2)o1` (stereo unspecified) it was 11.16%. Take `Cn1cc(CNC(=O)Nc2ccc(S(=O)(=O)C(F)F)cc2)cn1`: the “Percent Effect” value is recorded as -23.54%. Next, `Cn1nc(Cn2ccnc2)c2c1CN(C(=O)c1ccc[nH]1)C2`: -17.57%. Consider `CCCc1nnc(N2CCN(C3CCCC3)CC2)o1`, for which the “Percent Effect” value was found to be -0.2431%. In the case of `CC(C(=O)N1CCCN(c2ncccc2C#N)CC1)n1ccnc1` (stereo unspecified) it was 9.037%; in that of `COCC(C)N1CCc2onc(-c3ccc(F)c(F)c3)c2C1` (stereo unspecified), -3.283%; in that of `CC(C)c1noc(C(C)N2CCN(Cc3ccsc3)CC2)n1` (stereo unspecified), 12.33%. In the case of `O=C(Nc1ccc2c(c1)OCCO2)N1CCCN(Cc2cccs2)CC1` it was -12.77%; in that of `CCc1[nH]c2c(CNc3cncc(C(=O)OC)n3)cc(C)cc2c1C`, 11.12%. `Cn1cc(S(=O)(=O)NCC2CCN(C(=O)Oc3ccccc3)CC2)cn1`: the “Percent Effect” value is listed as -5.514%. In the case of `Cc1nn(C)c2nc(N(CCOc3ccccc3)CC3CCCO3)sc12` (stereo unspecified) it was -19.55%. In the case of `CCC(CC)c1cc(C(=O)N2CCN(C(C)C(N)=O)CC2)on1` (stereo unspecified) it was -12.57%; in that of `CC(C)(C)c1n[nH]c(C2CN(C(=O)c3cc(C4CC4)[nH]n3)CCO2)n1` (stereo unspecified), 116%; in that of `Cc1noc(OCc2ccc(C#N)cc2)n1`, 3.288%. With `CC(C)(C)NC(=O)CNC(=O)CCc1ccccc1Br`, the “Percent Effect” value is 12.72%. For `Cc1nn(CCO)cc1CN1CCCC1c1nc2c(C)cccc2[nH]1` (stereo unspecified), the “Percent Effect” value is -6.904%. Next, `C[C@@H]1CN(Cc2cccnc2)C[C@]12CCN(CCN1CCCC1)C2=O.O=C(O)C(F)(F)F.O=C(O)C(F)(F)F.O=C(O)C(F)(F)F`: 95.13%; `Cc1ccc(CNC(=O)N2CCN(C(C)c3cccnc3)CC2)cn1` (stereo unspecified): -10.7%; `COc1ccc(-c2nc3c([nH]2)CCNC3C(=O)O)c2ccc(C)nc12` (stereo unspecified): 11.46%.

For the molecule `Cc1cnc(C(=O)NCc2ccnc(N(C)C)c2)cn1`, the “Percent Effect” value is given as 122.7%. Next, `CNC(=O)CN1C(=O)CCC12CCCN(Cc1ccccc1F)C2` (stereo unspecified): -35.38%; `COC(=O)N1CCC(NC(=O)CC(C)CCc2ccccc2)CC1` (stereo unspecified): 12.69%; `Cc1nn(C)cc1S(=O)(=O)NCC(c1ccccc1Cl)N1CCCC1` (stereo unspecified): 87.53%. In the case of `O=C(c1cccc(F)c1)N(CCCO)S(=O)(=O)c1cccs1`, the “Percent Effect” value is on record as -5.785%. In the case of `COCCNC(=O)Nc1ccn(-c2cccc(C(F)(F)F)c2)n1` it was 3.521%. `N#CCCN1CCC(=Cc2ccccc2)CC1`: the “Percent Effect” value is given as 4.186%. With `Cn1cc(CN2CCCC3(CCN(Cc4ccncc4)C3=O)C2)cn1` (stereo unspecified), the “Percent Effect” value is on record as 102%. Next, `O=C(c1cc(-n2cccn2)ccn1)N1CCOc2ccncc21`: -0.9385%; `COc1cccc(C2CCCN2C(=O)c2cc3c([nH]c2=O)CCC3)c1` (stereo unspecified): 13.18%. In the case of `Cc1cc(C(=O)N2CCn3nc(C(=O)NC4CC4)cc3C2)nc(C)n1`, the “Percent Effect” value came to 5.79%. In the case of `CN(C)Cc1cccc(C(=O)N2CCCC(n3cncn3)C2)c1` (stereo unspecified) it was 139.2%.

The record behind these values is ChEMBL document CHEMBL3988442, “University of Dundee, Small-Polar-MMV Screening Library” (2021).
